Source: PubChem BioAssay (NCI)
Where “and” joins values, the source holds several entries; their conditions need not be identical. Identical values can stand only once. The panel holds about 83,000 compounds, 20% with a hit somewhere; the sample as a whole holds those more often.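 Interpretation: 100, growth as untreated; towards 0, rising growth inhibition; 0, no net growth; 0 to -100, cell death. Compounds scoring below 10 were considered active.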 Calls of active or inactive are those of the source.

What was measured:
Assay in all cases: NCI-60 one-dose screen, 48 h (100 = growth as untreated, 0 = no growth, -100 = all killed)
NCI-H23 lung = test system: NCI-H23 lung
NCI-H226 lung = test system: NCI-H226 lung
NCI-H322M lung = test system: NCI-H322M lung
HOP-62 NSCLC = test system: HOP-62 NSCLC
NCI-H460 lung = test system: NCI-H460 lung
HOP-92 NSCLC = test system: HOP-92 NSCLC
NCI-H522 lung = test system: NCI-H522 lung
A549/ATCC NSCLC = test system: A549/ATCC NSCLC
786-0 renal = test system: 786-0 renal
COLO 205 colon = conditions: 10 µM unless noted
DU-145 prostate = test system: DU-145 prostate
K-562 leukemia = test system: K-562 leukemia
MALME-3M melanoma = test system: MALME-3M melanoma
MDA-MB-231 breast = test system: MDA-MB-231 breast
RXF 393 renal = test system: RXF 393 renal
SF-268 CNS = test system: SF-268 CNS
SF-295 CNS = test system: SF-295 CNS
SF-539 CNS = test system: SF-539 CNS
UACC-257 melanoma = test system: UACC-257 melanoma
M14 melanoma = test system: M14 melanoma

Measured: growth

COc1ccc(Cl)cc1C(=O)NCCc1ccc(S(=O)(=O)NC(=O)NC2CCCCC2)cc1
inactive: NCI-H23 lung; 10 µM 103% and 104% | NCI-H23 lung; 100 µM 81.8% | NCI-H226 lung; 10 µM 101% and 97.4% | NCI-H226 lung; 100 µM 62.4% | NCI-H322M lung; 10 µM 96.2% | NCI-H322M lung; 100 µM 88.5% | HOP-62 NSCLC; 10 µM 88.3% | HOP-62 NSCLC; 100 µM 69.1% | NCI-H460 lung; 10 µM 103% and 114% | NCI-H460 lung; 100 µM 72.2% | HOP-92 NSCLC; 10 µM 74% and 95.5% | HOP-92 NSCLC; 100 µM 63.6% | NCI-H522 lung; 10 µM 97% | NCI-H522 lung; 100 µM 54.1% | A549/ATCC NSCLC; 10 µM 99.8% and 103% | A549/ATCC NSCLC; 100 µM 57.9% | 786-0 renal; 10 µM 107% and 98.6% | 786-0 renal; 100 µM 75.5% | COLO 205 colon 117% and 112% | DU-145 prostate; 10 µM 124% and 120% | DU-145 prostate; 100 µM 79.8% | K-562 leukemia; 10 µM 102% | K-562 leukemia; 100 µM 66.6% | MALME-3M melanoma; 10 µM 126% and 96.5% | MALME-3M melanoma; 100 µM 71.9% | MDA-MB-231 breast; 10 µM 96.7% and 105% | MDA-MB-231 breast; 100 µM 61.9% | RXF 393 renal; 10 µM 110% and 104% | RXF 393 renal; 100 µM 51.6% | SF-268 CNS; 10 µM 113% and 105% | SF-268 CNS; 100 µM 74.3% | SF-295 CNS; 10 µM 90.2% and 105% | SF-295 CNS; 100 µM 74% | SF-539 CNS; 10 µM 113% and 102% | SF-539 CNS; 100 µM 68.8% | UACC-257 melanoma; 10 µM 106% | UACC-257 melanoma; 100 µM 85.9%

Cc1[nH]c(-c2nc3ccccc3[nH]2)c(C)c1C(=O)NC(C)C1CCCCC1 (stereo unspecified)
active: NCI-H23 lung; 100 µM -84.8% | NCI-H226 lung; 100 µM -53% | NCI-H322M lung; 100 µM -96.3% | HOP-62 NSCLC; 100 µM -54.4% | NCI-H460 lung; 100 µM -72% | HOP-92 NSCLC; 100 µM -50.9% | NCI-H522 lung; 100 µM -36.1% | A549/ATCC NSCLC; 100 µM -40.2% | 786-0 renal; 100 µM -31.1% | COLO 205 colon -60.3% [100 µM] | DU-145 prostate; 100 µM -96.3% | K-562 leukemia; 100 µM -24.3% | MALME-3M melanoma; 100 µM -72.6% | MDA-MB-231 breast; 100 µM -70.8% | RXF 393 renal; 100 µM -92% | SF-268 CNS; 100 µM -71.4% | SF-295 CNS; 100 µM -88.8% | SF-539 CNS; 100 µM -97.7% | UACC-257 melanoma; 100 µM -64.6% | M14 melanoma; 100 µM -73.2%
inactive: NCI-H23 lung; 10 µM 87.1% | NCI-H226 lung; 10 µM 81.1% | NCI-H322M lung; 10 µM 89.1% | HOP-62 NSCLC; 10 µM 95.5% | NCI-H460 lung; 10 µM 98.1% | HOP-92 NSCLC; 10 µM 78.7% | NCI-H522 lung; 10 µM 80.9% | A549/ATCC NSCLC; 10 µM 90.5% | 786-0 renal; 10 µM 95.2% | DU-145 prostate; 10 µM 98.8% | K-562 leukemia; 10 µM 68.7% | MALME-3M melanoma; 10 µM 82.1% | MDA-MB-231 breast; 10 µM 70.3% | RXF 393 renal; 10 µM 77.2% | SF-268 CNS; 10 µM 94.9% | SF-295 CNS; 10 µM 101% | SF-539 CNS; 10 µM 89.4% | UACC-257 melanoma; 10 µM 87% | M14 melanoma; 10 µM 83.1%
